This note sets out measurements from PubChem BioAssay (EPA / NIEHS).

For assay [1], the target named is Myc proto-oncogene protein (Homo sapiens) (UniProt P01106). In words: ATG_Myc_CIS: Attagene CIS-FACTORIAL HepG2 Assay for human Myelocytomatosis (Myc) Proto-Oncogene Transcription Factor (AID 2282990). As to conditions: HepG2, Attagene cis-reporter transcription factor activity; actives raise or lower the signal. The essentials: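 HepG2, transient MRTU transfection (cis promoters, endogenous TFs); 24 h dosing; TriZol RNA → oligo(dT) RT → PCR → 6-FAM primer extension → HpaI cut → CE. Bidirectional fit vs DMSO.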
Chain of Myc proto-oncogene protein (Homo sapiens) (P01106 whole entry, looked up): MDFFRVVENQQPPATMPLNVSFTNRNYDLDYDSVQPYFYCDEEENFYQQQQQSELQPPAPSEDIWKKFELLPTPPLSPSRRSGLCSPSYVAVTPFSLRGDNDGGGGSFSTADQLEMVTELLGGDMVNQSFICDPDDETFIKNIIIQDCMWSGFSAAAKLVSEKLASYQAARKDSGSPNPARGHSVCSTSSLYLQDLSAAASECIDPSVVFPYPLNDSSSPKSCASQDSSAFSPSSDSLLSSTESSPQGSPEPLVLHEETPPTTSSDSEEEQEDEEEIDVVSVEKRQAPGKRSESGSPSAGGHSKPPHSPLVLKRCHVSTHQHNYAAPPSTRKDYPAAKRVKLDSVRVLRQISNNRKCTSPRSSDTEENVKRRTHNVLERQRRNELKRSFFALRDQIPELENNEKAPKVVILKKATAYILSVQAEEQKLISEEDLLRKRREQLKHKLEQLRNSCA

A short description of assay [2]: ATG_NF_kB_CIS: Attagene CIS-FACTORIAL HepG2 Assay for human Nuclear Factor Kappa B (NF-kB) (AID 2282991). The note with it: HepG2 Attagene cis-factorial NF-kB reporter mRNA; actives raise or lower the signal. The essentials: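 HepG2 cells transfected with cis-promoter-driven reporter units, so endogenous transcription factor activity is measured. Reporter mRNA quantified 24 h after dosing by RT-PCR and capillary electrophoresis, with bidirectional fitting against DMSO.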

Assay [3] is described as follows: ATG_NRF2_ARE_CIS: Attagene CIS-FACTORIAL HepG2 Assay for human Nuclear Factor Erythroid 2 Related Factor 2 (NFR2) response to Antioxidant Response Elements (ARE) (AID 2282992). The note with it: HepG2 Attagene ARE/NRF2 reporter, transcription factor activity; actives raise or lower the signal. The method in brief: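 Endogenous transcription factor activity read out as reporter transcript levels (RT-PCR plus capillary electrophoresis, fluorescence) in transiently transfected HepG2 cells. Measured at 24 h after dosing; gain or loss of signal fitted versus DMSO.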

Assay [4] is described as follows: ATG_Oct_MLP_CIS: Attagene CIS-FACTORIAL HepG2 Assay for human Octamer-Binding Transcription Factor (Oct) (AID 2282993). The note with it: HepG2 Attagene cis-factorial Oct reporter, mRNA; actives raise or lower the signal. The method in brief:
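Readout is reporter transcript level from RT-PCR with fluorescent primer extension and capillary electrophoresis, fitted in both directions against DMSO. Transfected HepG2 reporter units report endogenous factor activity after 24 h dosing.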

Assay [5] addresses Cellular tumor antigen p53 (Homo sapiens) (UniProt P04637). Kind of assay: ATG_p53_CIS: Attagene CIS-FACTORIAL HepG2 Assay for human p53 Transcription Factor (AID 2282994). The note with it: HepG2 p53 cis-element reporter, Attagene mRNA; actives raise or lower the signal. The essentials:
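Endogenous p53 activity read in transiently transfected HepG2 from a cis-element-driven reporter transcript after 24 h exposure. RNA reverse-transcribed, PCR-amplified, fluorescently labelled and sized by capillary electrophoresis; gain or loss fitted against DMSO baseline.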

For assay [6], the target named is human Peroxisome Proliferator-activated Receptor alpha (PPARa), PPARA (gene 5465) (UniProt Q07869). In words: ATG_PPARa_TRANS: Attagene TRANS-FACTORIAL HepG2 Assay for human Peroxisome Proliferator-activated Receptor alpha (PPARa) (AID 2283001; active means hit-call score of the fitted dose curve at least 0.9, where 1 is the maximum;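 on AC50: potency for gain of reporter signal over DMSO so agonist or activator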). The essentials: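 Transfected HepG2 cells treated with test chemical for 24 h. RNA isolated, reverse-transcribed with oligo(dT), PCR-amplified, FAM-labelled and HpaI-digested. Fragments sized by capillary electrophoresis; gain-of-signal fit relative to DMSO.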
Chain of human Peroxisome Proliferator-activated Receptor alpha (PPARa), PPARA (gene 5465) (Q07869 whole entry, looked up, the tested form may be a part): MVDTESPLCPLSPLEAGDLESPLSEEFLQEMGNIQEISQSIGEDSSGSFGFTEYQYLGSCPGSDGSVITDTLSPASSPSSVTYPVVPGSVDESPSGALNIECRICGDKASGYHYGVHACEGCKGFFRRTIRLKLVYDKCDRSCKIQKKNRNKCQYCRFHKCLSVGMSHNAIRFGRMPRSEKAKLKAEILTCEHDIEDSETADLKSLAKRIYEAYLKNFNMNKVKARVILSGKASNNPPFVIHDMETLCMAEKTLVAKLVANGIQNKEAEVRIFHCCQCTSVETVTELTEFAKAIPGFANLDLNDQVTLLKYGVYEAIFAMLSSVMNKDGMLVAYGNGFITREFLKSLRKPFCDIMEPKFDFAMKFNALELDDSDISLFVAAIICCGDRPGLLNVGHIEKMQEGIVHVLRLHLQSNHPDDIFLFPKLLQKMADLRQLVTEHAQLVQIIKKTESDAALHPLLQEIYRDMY

In assay [7] the target is human Peroxisome Proliferator-activated Receptor delta (PPARd), PPARD (gene 5467) (UniProt Q03181). Kind of assay: ATG_PPARd_TRANS: Attagene TRANS-FACTORIAL HepG2 Assay for human Peroxisome Proliferator-activated Receptor delta (PPARd) (AID 2283002; active means hit-call score of the fitted dose curve at least 0.9, where 1 is the maximum). The method in brief:
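Transient HepG2 transfection (multiple GAL4-UAS RTUs, chimeric receptor-Gal4); 24 h dosing; total RNA → oligo(dT) RT → PCR → 6-FAM primer extension → HpaI cut → CE. Positive direction vs DMSO.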

For assay [8], the target named is human Retinoic Acid Receptor beta (RARb), RARB (gene 5915) (UniProt P10826). In words: ATG_RARb_TRANS: Attagene TRANS-FACTORIAL HepG2 Assay for human Retinoic Acid Receptor beta (AID 2283004; active means hit-call score of the fitted dose curve at least 0.9, where 1 is the maximum). The essentials:
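HepG2 cells transiently transfected with multiplexed GAL4-UAS reporter units expressing chimeric NR–Gal4 fusions; 24 h compound exposure. Reporter mRNA quantified by RT-PCR, 6-FAM labelling, HpaI digestion and capillary electrophoresis; gain-of-signal fitted against DMSO baseline.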

Assay [9] concerns the target Retinoic acid receptor alpha (Homo sapiens) (UniProt P10276). In words: ATG_RARa_TRANS: Attagene TRANS-FACTORIAL HepG2 Assay for human Retinoic Acid Receptor alpha (RARa) (AID 2283005; active means hit-call score of the fitted dose curve at least 0.9, where 1 is the maximum). The essentials: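 Reporter transcripts, measured by RT-PCR with fluorescent labeling and capillary electrophoresis after 24 h dosing, reflect activity of an exogenous human RARa–GAL4 fusion in transiently transfected HepG2. Fitted for increase relative to DMSO.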

For assay [10], the target named is Peroxisome proliferator-activated receptor gamma (Homo sapiens) (UniProt P37231). In words: ATG_PPARg_TRANS: Attagene TRANS-FACTORIAL HepG2 Assay for human Peroxisome Proliferator-activated Receptor-gamma (PPARg) (AID 2283007; active means hit-call score of the fitted dose curve at least 0.9, where 1 is the maximum). The method in brief: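 HepG2 cells are transiently transfected with GAL4-UAS reporter units driven by chimeric NR-Gal4 fusions and dosed for 24 h. Reporter mRNA is quantified by RT-PCR, 6-FAM labelling, HpaI digestion and capillary electrophoresis. Induction is scored against DMSO.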
Chain of Peroxisome proliferator-activated receptor gamma (Homo sapiens) (P37231 whole entry, looked up, the tested form may be a part): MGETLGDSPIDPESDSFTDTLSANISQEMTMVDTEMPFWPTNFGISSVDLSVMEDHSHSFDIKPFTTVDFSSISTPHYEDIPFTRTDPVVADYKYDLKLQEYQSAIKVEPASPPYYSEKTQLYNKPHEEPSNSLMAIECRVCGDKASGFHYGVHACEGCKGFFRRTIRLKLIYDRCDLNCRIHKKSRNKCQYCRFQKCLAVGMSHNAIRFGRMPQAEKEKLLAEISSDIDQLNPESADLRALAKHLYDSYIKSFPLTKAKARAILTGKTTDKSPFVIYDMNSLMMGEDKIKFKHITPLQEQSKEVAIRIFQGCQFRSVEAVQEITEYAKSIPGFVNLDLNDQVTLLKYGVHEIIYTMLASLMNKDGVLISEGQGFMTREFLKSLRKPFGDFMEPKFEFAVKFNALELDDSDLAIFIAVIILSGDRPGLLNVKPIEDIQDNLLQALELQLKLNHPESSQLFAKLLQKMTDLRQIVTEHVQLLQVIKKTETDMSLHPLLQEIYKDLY

Assay [11] concerns the target human Retinoic Acid Receptor gamma (RARg), RARG (gene 5916) (UniProt P13631). In words: ATG_RARg_TRANS: Attagene TRANS-FACTORIAL HepG2 Assay for human Retinoic Acid Receptor gamma (RARg) (AID 2283009; active means hit-call score of the fitted dose curve at least 0.9, where 1 is the maximum). The essentials: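 Readout: reporter transcript levels via RT-PCR, 6-FAM primer-extension labelling, HpaI digestion and capillary electrophoresis. Cells: HepG2 carrying transfected RARg-GAL4 chimera plus UAS reporter set. Dosing 24 h; DMSO negative control.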

The target of assay [12] is human RAR-related Orphan Receptor beta (RORb), RORB (gene 6096) (UniProt Q92753). In words: ATG_RORb_TRANS: Attagene TRANS-FACTORIAL HepG2 Assay for human RAR-related Orphan Receptor beta (RORb) (AID 2283010; active means hit-call score of the fitted dose curve at least 0.9, where 1 is the maximum). The essentials:
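HepG2, transient MRTU transfection (GAL4-UAS reporters, exogenous NR-Gal4 chimeras); 24 h compound exposure; total RNA → RT-PCR → 6-FAM primer extension → HpaI digest → CE fluorescence. Positive direction vs DMSO baseline.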

For assay [13], the target named is human RAR-related Orphan Receptor gamma (RORg), RORC (gene 6097) (UniProt P51449). Kind of assay: ATG_RORg_TRANS: Attagene TRANS-FACTORIAL HepG2 Assay for human RAR-related Orphan Receptor gamma (RORg) (AID 2283011; active means hit-call score of the fitted dose curve at least 0.9, where 1 is the maximum). The method in brief:
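Readout: reporter transcript induction (RT-PCR, fluorescent primer extension, capillary electrophoresis) after 24 h compound exposure of transiently transfected HepG2 cells carrying a RORg-Gal4 chimera and GAL4-UAS reporters; DMSO served as baseline, with increasing signal fitted.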

The nature of assay [14]: BSK_3C_TissueFactor: BioMAP Diversity Plus: 3C Assay for Tissue Factor Biomarker Activity (AID 2282997). As to conditions: BioMAP 3C HUVEC, tissue factor biomarker readout; actives raise or lower the signal. The method in brief:
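Readout: Tissue Factor ELISA. Cells: human primary umbilical vein endothelium. Time: 24 h after dosing. Analysis: bidirectional fit, DMSO baseline.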

A short description of assay [15]: BSK_3C_uPAR: BioMAP Diversity Plus: 3C Assay for Urokinase-type plasminogen activator receptor (uPAR) Biomarker Activity (AID 2282998). As to conditions: BioMAP 3C HUVEC, uPAR biomarker ELISA; actives raise or lower the signal. The essentials: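 Cell-surface uPAR on HUVEC (3C system) read by ELISA at 24 h post-treatment, with DMSO as baseline and fitting in both directions. Parallel cultures stained with SRB to flag overt cytotoxicity.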
In general terms: In an ELISA, binding on a coated surface is turned into a signal by an enzyme label.

The nature of assay [16]: BSK_3C_VCAM1: BioMAP Diversity Plus: 3C Assay for Vascular cell adhesion molecule 1 (VCAM1) Biomarker Activity (AID 2282999). The note with it: BioMAP 3C HUVEC, VCAM1 ELISA, cytokine-stimulated; actives raise or lower the signal. The essentials: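 Activity fitted in both directions relative to DMSO, with ELISA measurement of the surface marker on primary HUVEC (3C) at 24 h post-treatment; parallel SRB staining (0.1% SRB, TCA-fixed, 560 nm) flagged overt cytotoxicity.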

The nature of assay [17]: BSK_4H_Eotaxin3: BioMAP Diversity Plus: 4H Assay for Eotaxin 3 Biomarker Activity (AID 2283000).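 On outcome: CCL26 protein level quantified by ELISA in parallel with SRB cytotoxicity check.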 As to conditions: primary human endothelial cells (HUVEC); actives raise or lower the signal. The method in brief:
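HUVEC, 24 h post-dose, ELISA for Eotaxin-3/CCL26. Gain or loss of signal fitted bidirectionally vs DMSO baseline.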

A short description of assay [18]: BSK_3C_Proliferation: Cell Proliferation Assessment in the BioMAP Diversity Plus: 3C Assay (AID 2283006).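 On AC50: potency may reflect either rise or fall in cell number versus DMSO.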 The note with it: primary human endothelial cells (HUVEC). The essentials:
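HUVEC, sub-confluent; 48 h chemical exposure; 10% TCA fix, 0.1% SRB stain, A560 total protein. Gain or loss of signal fitted both directions vs DMSO control.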

The target in assay [19] is Nuclear receptor subfamily 1 group I member 2 (Homo sapiens) (UniProt O75469). Kind of assay: ATG_PXR_TRANS: Attagene TRANS-FACTORIAL HepG2 Assay for human Pregnane X Receptor (PXR) (AID 2283008; active means hit-call score of the fitted dose curve at least 0.9, where 1 is the maximum). The method in brief:
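Transactivation by exogenous PXR–GAL4 fusion measured as reporter transcript induction after 24 h compound treatment of transfected human HepG2 cells. Read-out via RT-PCR and capillary electrophoresis of labelled fragments, fitted upward relative to DMSO.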

Values joined by “and” are separate entries in the source; they are usually repeats but may differ in a detail not shown here. Identical values can stand only once. Records with an inconclusive call do not appear. Active and inactive are the calls of the source. How the source made its calls, unless noted: active means hit-call score of the fitted dose curve at least 0.9, where 1 is the maximum; inactive means score below 0.9.

Chain of human Retinoic Acid Receptor beta (RARb), RARB (gene 5915) (P10826 whole entry, looked up, the tested form may be a part): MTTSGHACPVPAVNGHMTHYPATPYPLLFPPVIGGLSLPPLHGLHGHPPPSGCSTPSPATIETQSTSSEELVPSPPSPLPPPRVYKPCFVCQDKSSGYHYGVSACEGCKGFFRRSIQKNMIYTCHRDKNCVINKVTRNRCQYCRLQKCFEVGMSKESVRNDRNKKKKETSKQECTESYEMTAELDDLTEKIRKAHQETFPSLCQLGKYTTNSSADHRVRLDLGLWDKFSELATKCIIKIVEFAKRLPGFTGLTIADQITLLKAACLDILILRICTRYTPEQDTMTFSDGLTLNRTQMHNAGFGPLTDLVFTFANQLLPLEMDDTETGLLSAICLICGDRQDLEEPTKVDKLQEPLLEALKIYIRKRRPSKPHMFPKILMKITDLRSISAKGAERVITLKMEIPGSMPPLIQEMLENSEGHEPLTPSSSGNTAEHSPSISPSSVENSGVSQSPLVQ
Chain of human Peroxisome Proliferator-activated Receptor delta (PPARd), PPARD (gene 5467) (Q03181 whole entry, looked up, the tested form may be a part): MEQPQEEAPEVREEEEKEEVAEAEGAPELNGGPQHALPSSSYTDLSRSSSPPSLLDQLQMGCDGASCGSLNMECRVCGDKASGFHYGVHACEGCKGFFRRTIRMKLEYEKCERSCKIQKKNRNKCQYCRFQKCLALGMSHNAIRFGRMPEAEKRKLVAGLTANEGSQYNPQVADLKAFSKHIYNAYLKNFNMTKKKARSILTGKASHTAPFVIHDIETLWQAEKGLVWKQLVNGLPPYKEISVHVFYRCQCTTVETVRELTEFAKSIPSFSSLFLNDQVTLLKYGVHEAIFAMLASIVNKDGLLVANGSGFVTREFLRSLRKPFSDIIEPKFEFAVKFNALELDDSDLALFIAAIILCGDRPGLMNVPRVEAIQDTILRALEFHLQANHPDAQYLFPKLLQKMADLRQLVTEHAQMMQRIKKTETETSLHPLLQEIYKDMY
Chain of human RAR-related Orphan Receptor beta (RORb), RORB (gene 6096) (Q92753 whole entry, looked up, the tested form may be a part): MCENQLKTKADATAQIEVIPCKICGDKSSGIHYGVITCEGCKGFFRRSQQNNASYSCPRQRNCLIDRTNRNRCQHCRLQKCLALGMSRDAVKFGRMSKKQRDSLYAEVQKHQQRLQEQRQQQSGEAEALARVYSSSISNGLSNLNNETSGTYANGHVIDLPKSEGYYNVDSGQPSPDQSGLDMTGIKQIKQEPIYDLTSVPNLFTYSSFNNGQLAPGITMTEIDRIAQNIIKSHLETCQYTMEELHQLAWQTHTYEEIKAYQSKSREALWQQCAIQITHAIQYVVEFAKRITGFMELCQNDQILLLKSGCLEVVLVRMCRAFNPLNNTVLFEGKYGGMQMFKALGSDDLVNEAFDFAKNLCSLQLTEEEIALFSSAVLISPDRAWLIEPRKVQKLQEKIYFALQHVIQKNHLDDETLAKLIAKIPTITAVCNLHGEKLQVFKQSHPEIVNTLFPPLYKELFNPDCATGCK
Chain of Nuclear receptor subfamily 1 group I member 2 (Homo sapiens) (O75469 whole entry, looked up, the tested form may be a part): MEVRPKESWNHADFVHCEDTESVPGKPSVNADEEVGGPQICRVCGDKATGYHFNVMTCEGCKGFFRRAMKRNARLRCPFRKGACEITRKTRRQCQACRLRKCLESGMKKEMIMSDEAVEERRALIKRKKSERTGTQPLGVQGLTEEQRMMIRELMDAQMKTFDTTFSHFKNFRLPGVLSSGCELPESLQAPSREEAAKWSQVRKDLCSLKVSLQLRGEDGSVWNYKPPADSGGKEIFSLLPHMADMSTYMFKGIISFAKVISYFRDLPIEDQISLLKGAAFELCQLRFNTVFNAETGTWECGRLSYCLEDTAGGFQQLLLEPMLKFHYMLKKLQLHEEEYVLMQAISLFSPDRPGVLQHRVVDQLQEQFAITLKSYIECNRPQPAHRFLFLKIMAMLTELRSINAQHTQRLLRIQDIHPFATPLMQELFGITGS
Chain of Retinoic acid receptor alpha (Homo sapiens) (P10276 whole entry, looked up, the tested form may be a part): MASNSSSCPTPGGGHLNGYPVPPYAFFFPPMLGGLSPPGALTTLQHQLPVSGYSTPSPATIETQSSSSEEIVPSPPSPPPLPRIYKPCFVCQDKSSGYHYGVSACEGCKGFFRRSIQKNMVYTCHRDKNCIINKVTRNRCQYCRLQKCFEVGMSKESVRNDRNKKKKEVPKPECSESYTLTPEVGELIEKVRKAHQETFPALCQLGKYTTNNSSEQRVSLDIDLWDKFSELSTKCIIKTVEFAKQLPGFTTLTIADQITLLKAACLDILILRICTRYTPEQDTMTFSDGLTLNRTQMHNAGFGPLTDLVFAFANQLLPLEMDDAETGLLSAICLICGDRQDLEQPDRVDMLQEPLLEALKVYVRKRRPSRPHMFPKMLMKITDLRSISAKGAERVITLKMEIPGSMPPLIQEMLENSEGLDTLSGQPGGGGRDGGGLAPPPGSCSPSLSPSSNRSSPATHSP
Chain of Cellular tumor antigen p53 (Homo sapiens) (P04637 whole entry, looked up): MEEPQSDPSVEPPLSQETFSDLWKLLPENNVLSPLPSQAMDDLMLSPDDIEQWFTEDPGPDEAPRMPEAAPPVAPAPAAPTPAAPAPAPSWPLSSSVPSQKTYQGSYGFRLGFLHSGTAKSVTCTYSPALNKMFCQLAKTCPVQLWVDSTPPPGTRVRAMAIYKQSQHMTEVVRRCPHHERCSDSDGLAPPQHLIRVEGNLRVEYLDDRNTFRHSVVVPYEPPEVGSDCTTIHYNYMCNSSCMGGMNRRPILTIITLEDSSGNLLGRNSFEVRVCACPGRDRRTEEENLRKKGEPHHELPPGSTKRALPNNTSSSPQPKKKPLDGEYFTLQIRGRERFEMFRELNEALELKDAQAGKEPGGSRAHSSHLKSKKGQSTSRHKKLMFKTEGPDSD
Chain of human Retinoic Acid Receptor gamma (RARg), RARG (gene 5916) (P13631 whole entry, looked up, the tested form may be a part): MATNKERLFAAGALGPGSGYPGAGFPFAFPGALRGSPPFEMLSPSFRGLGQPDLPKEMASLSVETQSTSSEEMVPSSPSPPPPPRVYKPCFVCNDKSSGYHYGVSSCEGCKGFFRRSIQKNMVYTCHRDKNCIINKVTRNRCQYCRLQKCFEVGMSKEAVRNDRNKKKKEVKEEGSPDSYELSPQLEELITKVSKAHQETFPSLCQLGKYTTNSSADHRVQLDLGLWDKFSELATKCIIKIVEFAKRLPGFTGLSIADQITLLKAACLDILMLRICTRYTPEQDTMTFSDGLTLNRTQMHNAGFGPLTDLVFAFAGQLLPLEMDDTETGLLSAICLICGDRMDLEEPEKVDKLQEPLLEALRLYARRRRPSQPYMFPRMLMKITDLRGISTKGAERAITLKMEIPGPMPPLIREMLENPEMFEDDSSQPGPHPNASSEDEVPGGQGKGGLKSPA

For orientation: AC50 means the midpoint of the concentration-response curve, whichever way the signal moves. For the molecule `C=CC(=O)OCCC#N`, the outcome in assay [1], in assay [6], in assay [7], in assay [8], in assay [9] and in [11] was inactive. Moreover, the call in [12] and in assay [13] was inactive. For the same molecule, the AC50 is 50.9 µM (active) in [2]; 25.9 µM (active) in assay [3]; 44.1 µM (active) in assay [4]; 164 µM (active) in assay [5]; 6.89 µM (active) in assay [10].

On to `CCCCCCC(CO)CCCC` (stereo not given), for which the molecule was called inactive in assay [1], in [2], in [3], in [4], in assay [5] and in assay [14]. In addition, the outcome in assay [15], in assay [16], in assay [17], in assay [6], in [7] and in assay [9] was inactive. Moreover, the molecule was classed as inactive in assay [10], in assay [11] and in assay [13]. For the same molecule, in assay [18], the concentration at half-maximal activity (AC50) is 37.6 µM (active) and 31.2 µM (active).

As to `CCC1(c2ccccc2)C(=O)NCNC1=O`, the outcome in [1], in assay [2], in [3], in assay [4] and in assay [5] was inactive.

On to `CCOC(=O)C(C#N)=C(c1ccccc1)c1ccccc1`, for which the result in assay [1], in [2], in assay [4], in assay [5], in assay [14] and in assay [15] was inactive. The outcome in assay [16], in assay [17] and in assay [7] was inactive. The AC50 was 27.6 µM (active) in [3]; 20 µM (active) and 8.88 µM (active) in [18]; 7.45 µM (active) in assay [10].

Take `CCc1ccc(O)cc1`: the outcome in assay [1], in assay [2], in assay [3], in [4], in [5] and in [6] was inactive. The result in assay [7], in [8], in [10] and in assay [12] was inactive.

As for `NCCNc1cccc2ccccc12`, the AC50 in assay [1] was 168 µM (active); in assay [4], 176 µM (active); in [5], 50.9 µM (active); in [6], 150 µM (active); in assay [10] it was 125 µM (active). Further, the molecule was classed as inactive in [2], in assay [3], in assay [7], in assay [8], in [9] and in [19]. For the same molecule, the outcome in assay [11] and in assay [12] was inactive.

Regarding `O=C1c2ccccc2C(=O)c2c(O)ccc(O)c21`, the outcome in assay [1], in [4], in assay [5], in assay [16], in assay [6] and in assay [8] was inactive. The molecule was classed as inactive in assay [9] and in assay [11]. In addition, the AC50 was 2.27 µM (active) in [2]; 4.07 µM (active) in assay [3]; 1.21 µM (active) in assay [14]; 3.02 µM (active) in assay [15]; 4.31 µM (active) in assay [17]; 2.95 µM (active) in assay [18]. The AC50 in assay [10] is 8.37 µM (active); in assay [19] it was 8.69 µM (active).

As for `C1=CC2C3C=CC(C3)C2C1` (stereo not given), the molecule was classed as inactive in assay [1], in [2], in assay [3], in assay [4], in assay [5] and in assay [14]. Moreover, the result in assay [15], in assay [16], in assay [17], in assay [9], in assay [18] and in assay [10] was inactive. Also, the molecule was classed as inactive in assay [19], in [11] and in assay [12].

With `CCCCN(CCCC)C(=O)N(CCCC)CCCC`, the AC50 in [1] is 48.7 µM (active); in assay [2] it was 52.8 µM (active); in assay [3], 61.6 µM (active); in [5], 33.4 µM (active); in assay [14] it was 6.23 µM (active); in [15], 10.7 µM (active). Also, the half-maximal activity concentration (AC50) was 8.82 µM (active) in assay [16]; 9.73 µM (active) in assay [17]; 4.03 µM (active) in assay [18]; 15.9 µM (active) in assay [10]; 0.445 µM (active) in assay [19]. Further, the outcome in assay [4], in assay [6], in assay [7] and in [11] was inactive.
